From the supplement of paper PMC10981050
Where “and” joins values, the source holds several entries; their conditions need not be identical. Equal entries are not always repeated. Structures can show the parent of a compound that is named as a salt.

Experiments:
Assay in all cases: cell viability relative to vehicle control; higher = less cytotoxic
Settings in all cases: 10 µM
K562 = system: K562
Summary of the method: (§1)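 Screening covered the Selleck bioactive, kinase and epigenetic probe libraries, less identity-inconsistent compounds, on CRISPR-edited mutant clones and isogenic wild-type clones of four leukaemia lines. Cells, at 2000 per well in 50 µL medium, received a single 10 µM acoustically dispensed dose. After 48 h the supernatant was removed and CellTiter-Glo luminescence was read. Viability was analysed in Genedata Screener as percent of the on-plate vehicle control.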

MARIMO = system: MARIMO
Summary of the method: as §1

MOLM14 = system: MOLM14
Summary of the method: as §1

OCI-AML2 = system: OCI-AML2
Summary of the method: as §1

Structure (SMILES) | cell viability (K562; SRSF2 genotype: SRSF2 P95H/wt) | cell viability (K562; SRSF2 genotype: SRSF2 wt/wt) [%] | cell viability (MARIMO; SRSF2 genotype: SRSF2 P95H/wt) [%] | cell viability (MARIMO; SRSF2 genotype: SRSF2 wt/wt) [%] | cell viability (MOLM14; SRSF2 genotype: SRSF2 P95H/wt) [%] | cell viability (MOLM14; SRSF2 genotype: SRSF2 wt/wt) [%] | cell viability (OCI-AML2; SRSF2 genotype: P95H/wt) [%] | cell viability (OCI-AML2; SRSF2 genotype: wt/wt) [%]
Cc1cc(F)c(Nc2ncnc3cc(OCc4ccccc4)ccc23)cc1O | 82.7% and 95.5% | 94.6 | 73.6 | 97.9 | 93.3 | 102 | 71.2 | 81
COc1cc(N2CCC(N3CCN(C)CC3)CC2)ccc1Nc1ncc(Cl)c(Nc2ccccc2S(=O)(=O)C(C)C)n1 | 78.8% and 75.5% | 72.5 | 36.4 | 30.1 | 7.58 | 12.7 | 7.82 | 16.6
O=c1[nH]cnc2ccccc12 [4-Hydroxyquinazoline] | 99.8% and 93.6% | 96.8 | 93.8 | 92.2 | 106 | 95.5 | 99.6 | 92.6
C=C(C)[C@@H]1CC[C@]2(C(=O)O)CC[C@]3(C)[C@H](CC[C@@H]4[C@@]5(C)CC[C@H](OC(=O)CC(C)(C)C(=O)O)C(C)(C)[C@@H]5CC[C@]43C)[C@@H]12 [Bevirimat] | 102% and 101% | 99.7 | 107 | 107 | 106 | 103 | 97 | 108
COC(=O)C1=CC[C@@]23CC[C@@H]([C@@](C)(/C=C/C=C(\C)C(=O)O)OC2=O)[C@@]3(OC(C)=O)CC1 [Pseudolaric Acid B] | 18.7% and 39.2% | 33.1 | 6.72 | 9.79 | 15.9 | 3.39 | 8.39 | 11.6
C=C[C@@H]1C[C@]1(NC(=O)[C@@H]1C[C@@H]2CN1C(=O)[C@H](C(C)(C)C)NC(=O)O[C@@H]1C[C@H]1CCCCCc1nc3ccc(OC)cc3nc1O2)C(=O)NS(=O)(=O)C1CC1 [Grazoprevir] | 96.2% and 101% | 93.4 | 115 | 123 | 111 | 105 | 116 | 115
COc1ccc2[nH]c(=O)oc2c1 [Coixol] | 94.8% and 103% | 95 | 97.8 | 96.3 | 103 | 98.2 | 102 | 93.9
O=C(O)c1ccc(-n2nc(-c3ccccc3O)nc2-c2ccccc2O)cc1 [Deferasirox (Exjade)] | 93.5% and 95.5% | 76.4 | 60.3 | 74 | 83.5 | 60 | 58.3 | 67.8
Cc1cc2c(F)c(Oc3ncnn4cc(OC[C@@H](C)OC(=O)[C@H](C)N)c(C)c34)ccc2[nH]1 | 89.4% and 85.9% | 82 | 93.5 | 104 | 82 | 87.4 | 78.8 | 81.5
COc1ccc2cccc(CCNC(C)=O)c2c1 [Agomelatine] | 110% and 101% | 104 | 97.7 | 106 | 104 | 102 | 101 | 101
Nc1nc2ccc(OC(F)(F)F)cc2s1 [Riluzole (Rilutek)] | 94.3% and 96.3% | 88.4 | 94 | 90.6 | 81.8 | 98.6 | 103 | 94.8
CCCCCCCCCCCCCCCC(=O)O[C@@H]1[C@@H](O)[C@@H](O)[C@@H]([C@H](NC(=O)[C@@H]2C[C@@H](CCC)CN2C)[C@H](C)Cl)O[C@@H]1SC [Clindamycin palmitate HCl] | 90.7% and 98.9% | 94.8 | 103 | 108 | 101 | 105 | 93.6 | 101
COc1ccc2cc3[n+](cc2c1O)CCc1cc2c(cc1-3)OCO2 [Berberrubine] | 104% and 100% | 111 | 112 | 98.3 | 109 | 109 | 103 | 99.1
CNC[C@H](O)[C@@H](O)[C@H](O)[C@H](O)CO.CNC[C@H](O)[C@@H](O)[C@H](O)[C@H](O)CO.O=C([O-])CN(CCN(CC(=O)[O-])CC(=O)O)CCN(CC(=O)[O-])CC(=O)O.[Gd+3] [Gadopentetate Dimeglumine] | 96.2% and 95.2% | 101 | 94.1 | 98.4 | 99.2 | 98 | 98.2 | 97.7
COc1ccc(-c2ccc3ncc4c(c3c2)n(-c2ccc(N3CCNCC3)c(C(F)(F)F)c2)c(=O)n4C)cn1 | 0.26% and 0.21% | 0.16 | 0.25 | 0.28 | 0.18 | 0.18 | 0.11 | 0.16
O=C(Nc1ccc(Cl)cc1)C1CCCN(C(=O)c2cccc(-c3ccco3)c2)C1 (stereo not drawn) | 67.5% and 80.2% | 71.6 | 52.6 | 39.4 | 64.4 | 77.1 | 29 | 43
CN(CCO)CC(O)Cn1cnc2c1c(=O)n(C)c(=O)n2C (stereo not drawn) [Xanthinol Nicotinate] | 99.3% and 90.3% | 97.9 | 98.2 | 105 | 95.4 | 97.7 | 73.7 | 90.5
CNC(=C[N+](=O)[O-])NCCSCc1ccc(CN(C)C)o1 [Ranitidine Hydrochloride] | 108% and 98.4% | 102 | 99.9 | 106 | 103 | 103 | 91 | 105

Structure (SMILES) | cell viability (K562; SRSF2 genotype: SRSF2 P95H/wt) | cell viability (K562; SRSF2 genotype: SRSF2 wt/wt) [%] | cell viability (MARIMO; SRSF2 genotype: SRSF2 P95H/wt) [%] | cell viability (MARIMO; SRSF2 genotype: SRSF2 wt/wt) [%] | cell viability (MOLM14; SRSF2 genotype: SRSF2 P95H/wt) [%] | cell viability (MOLM14; SRSF2 genotype: SRSF2 wt/wt) [%] | cell viability (OCI-AML2; SRSF2 genotype: P95H/wt) [%] | cell viability (OCI-AML2; SRSF2 genotype: wt/wt) [%]
CCCCS(=O)(=O)N[C@@H](Cc1ccc(OCCCCC2CCNCC2)cc1)C(=O)O [Tirofiban Hydrochloride] | 94.8% and 103% | 96 | 89.6 | 104 | 101 | 99.6 | 100 | 107
Cc1nc(-c2cccnc2)sc1C(=O)Nc1ccccc1-c1cn2c(CN3CCOCC3)csc2n1 | 97.4% and 94.2% | 88.3 | 107 | 116 | 102 | 103 | 95.3 | 102
CC(C)(C)n1nc(-c2ccc(Cl)cc2)c2c(N)ncnc21 | 56.2% and 78.5% | 63.3 | 84.6 | 104 | 66 | 67.3 | 80 | 78.3
CNS(=O)(=O)C[C@H]1CC[C@H](N(C)c2[nH]cnc3nccc2-3)CC1 [Oclacitinib maleate] | 95.6% and 99.2% | 103 | 95.5 | 102 | 55.9 | 73 | 77.5 | 72.5
CC(C)n1nc(-c2ccc3oc(N)nc3c2)c2c(N)ncnc21 | 31.8% and 31.3% | 29.9 | 37.9 | 32.7 | 13.6 | 15.8 | 6.33 | 12
O=C(CCc1ccc(O)cc1)c1c(O)cc(O[C@@H]2O[C@H](CO)[C@@H](O)[C@H](O)[C@H]2O)cc1O [Trilobatin] | 96.2% and 98.8% | 96.8 | 99.7 | 105 | 89.2 | 98.9 | 92.6 | 106
COc1ccc(C[C@@H](C)NC[C@H](O)c2ccc(O)c(NC=O)c2)cc1 [Arformoterol Tartrate] | 97.2% and 91.1% | 98.8 | 85.2 | 106 | 86.5 | 90.9 | 109 | 103
OC[C@@H](O)[C@@H](O)[C@H](O)[C@H](O)CO [D-Mannitol (Osmitrol)] | 98% and 97.7% | 106 | 107 | 116 | 107 | 109 | 97 | 100
Cc1c(C(=O)C=Cc2ccccc2)[n+](=O)c2ccccc2n1[O-] [Quinocetone] | 72.1% and 60% | 74.1 | 62.2 | 63.8 | 56.5 | 62.6 | 62.7 | 68.6
CCCNCC(O)COc1ccccc1C(=O)CCc1ccccc1 (stereo not drawn) [Propafenone HCl] | 78.7% and 84.2% | 79.2 | 66.1 | 70.5 | 73.2 | 81.2 | 68.3 | 68
C/C=C(\C)C(=O)OC1c2c(ccc3ccc(=O)oc23)OC(C)(C)C1OC(=O)/C(C)=C/C (stereo not drawn) [Praeruptorin B] | 83.5% and 92.2% | 90.4 | 84.4 | 111 | 109 | 94.7 | 89.5 | 91.6
Cc1cc(Cl)ccc1OCCCC(=O)NO [Droxinostat] | 83.6% and 88.4% | 85.2 | 76.4 | 89.8 | 84.8 | 87.1 | 79.3 | 80.7
Nc1ncnc2c1nc(Br)n2[C@@H]1O[C@@H]2COP(=O)(O)O[C@H]2[C@H]1O [8-Bromo-cAMP] | 66.5% and 72.5% | 66.5 | 86.2 | 96.1 | 65.9 | 60 | 79.8 | 93.2
CNC[C@H](O)[C@@H](O)[C@H](O)[C@H](O)CO [Meglumine] | 108% and 107% | 107 | 108 | 106 | 101 | 107 | 112 | 109
CCOCC(O)COc1ccc(NC(=O)CC[S+](C)C)cc1 (stereo not drawn) [Suplatast tosylate] | 100% | 103 | 97.7 | 109 | 105 | 105 | 97.7 | 110
CC(C)NC(=O)COc1cccc(-c2nc(Nc3ccc4[nH]ncc4c3)c3ccccc3n2)c1 | 73.5% and 97.8% | 84.7 | 68.6 | 72.4 | 93.6 | 89.8 | 110 | 87.8
Cn1cc(-c2ccc3ncc(Cc4ccc5ncccc5c4)n3n2)cn1 | 108% and 96.6% | 98 | 102 | 101 | 87.7 | 101 | 72.5 | 79.3
Cc1cc(C)c(S(=O)(=O)n2cc(C)cc2C)c(C)c1 | 90.6% and 98.6% | 95.1 | 90.8 | 88.4 | 84.7 | 92.2 | 99.7 | 102
